According to PubChem BioAssay:
Active and inactive are the calls of the source.

Tests used:
Albumin (Bos taurus) = Albumin (Bos taurus) (UniProt P02769); assay: bovine serum albumin binders on microarray, profiling panel, artefact control for SMM control protein annotation, biochemical, small-molecule microarray, Alexa647 label, 635/667 nm fluorescence (AID 1118); settings: BSA-A647 binding, fluorescence 635 nm, higher = more signal;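 further: score merges 667 nm emission intensity and signal-to-noise per printed compound spot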
Sequence of Albumin (Bos taurus) (P02769 whole entry, looked up): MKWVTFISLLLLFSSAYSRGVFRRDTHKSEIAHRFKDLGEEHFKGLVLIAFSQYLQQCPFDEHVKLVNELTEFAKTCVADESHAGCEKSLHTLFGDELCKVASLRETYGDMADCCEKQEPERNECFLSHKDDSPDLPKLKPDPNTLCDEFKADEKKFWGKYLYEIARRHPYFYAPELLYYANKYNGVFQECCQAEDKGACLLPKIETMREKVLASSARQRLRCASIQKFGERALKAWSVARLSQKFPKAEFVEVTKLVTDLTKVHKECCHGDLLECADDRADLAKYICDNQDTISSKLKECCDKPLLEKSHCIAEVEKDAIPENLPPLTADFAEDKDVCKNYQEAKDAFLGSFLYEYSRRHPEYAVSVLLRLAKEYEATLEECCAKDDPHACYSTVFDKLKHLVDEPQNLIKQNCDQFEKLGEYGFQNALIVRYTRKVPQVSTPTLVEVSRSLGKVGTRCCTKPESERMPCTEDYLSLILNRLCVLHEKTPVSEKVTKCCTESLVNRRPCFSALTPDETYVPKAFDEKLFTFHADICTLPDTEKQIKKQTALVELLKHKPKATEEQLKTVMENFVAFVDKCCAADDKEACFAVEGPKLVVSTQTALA

[1] = small-molecule microarray binders of probe aXIP, primary screen, biochemical, NeuroSMM set, 635/667 nm fluorescence (AID 1119); settings: higher = more signal, called active from +8 up or from −8 down;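 further: probe is the protein aXip251-270 applied at 1 µg/mL to compound-printed slides; binding of probe to printed compounds measured as 667 nm fluorescence plus signal to noise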
[2] = small-molecule binders of probe aNOTCH3, primary screen, biochemical, small-molecule microarray, 635/667 nm fluorescence (AID 1120); settings: higher = more signal;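 further: probe is a biotin-tagged antibody raised against NOTCH3 rather than NOTCH3 protein; score merges spot fluorescence near 667 nm with spot signal to noise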
[3] = small-molecule binders of probe aNOTCH2, primary screen, biochemical, small-molecule microarray, 635/667 nm fluorescence (AID 1121); settings: higher = more signal;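 further: score merges feature fluorescence read at 667 nm with its signal to noise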
[4] = target: Carbonic anhydrase 2 (Homo sapiens) (UniProt P00918); assay: CAII small-molecule binders, profiling panel, biochemical, small-molecule microarray, Alexa647-labelled CAII (AID 1122); settings: CAII-A647 binding fluorescence, higher = more signal
[5] = COS7 lysate on small-molecule microarray, probe aHis, 635 nm (AID 1123); settings: COS7 cell lysate, fluorescence, higher = more signal;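 further: z-score combines 667nm fluorescence intensity with signal-to-noise per printed compound spot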
[6] = compound binding in COS7 lysate, probe aLAP1, primary screen, cell lysate, small-molecule microarray (AID 1124); settings: probe aLAP1, fluorescence, higher = more signal;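 further: lysate comes from COS7 cells expressing LAP1 and is applied at 0.3 µg/mL; score merges spot fluorescence near 667 nm with signal-to-noise over triplicate slides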
Sam68 (KHDRBS1) = assay: Sam68 small-molecule binders, primary screen, biochemical, small-molecule microarray, 635 nm fluorescence (AID 1125); settings: small-molecule microarray binding, higher = more signal;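 further: score merges 667 nm channel intensity with signal to noise over triplicate slides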
[7] = system: Chordin-like protein 2 (CHRDL2); assay: CHRDL2 small-molecule binders, primary screen, biochemical, small-molecule microarray, 635 nm fluorescence (AID 1126); settings: small-molecule microarray binding, fluorescence 635 nm; higher = more signal;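 further: printed compound slides probed with Chrdl2 protein at 4 µg/mL for 1 h at 4 C; score merges 667 nm emission intensity with signal to noise over three replicate slides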
[8] = target: Concanavalin-A (Canavalia ensiformis) (UniProt P02866); assay: ConA small-molecule binders, primary screen, artefact control for SMM control protein annotation, biochemical, small-molecule microarray, Alexa647 label, 635 nm (AID 1127); settings: ConA-A647 binding fluorescence, higher = more signal;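 further: z combines 667 nm emission intensity with signal-to-noise across three replicate slides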
Sequence of Concanavalin-A (Canavalia ensiformis) (P02866 whole entry, looked up): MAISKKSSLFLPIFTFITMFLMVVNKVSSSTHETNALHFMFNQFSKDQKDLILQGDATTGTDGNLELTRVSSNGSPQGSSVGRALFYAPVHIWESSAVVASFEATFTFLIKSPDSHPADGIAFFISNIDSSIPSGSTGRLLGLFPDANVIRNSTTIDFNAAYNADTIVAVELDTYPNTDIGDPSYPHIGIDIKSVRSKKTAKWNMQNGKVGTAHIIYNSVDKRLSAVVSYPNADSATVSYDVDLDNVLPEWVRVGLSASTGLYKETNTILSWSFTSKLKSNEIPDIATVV

[9] = anti-His antibody binders, primary screen, artefact control for SMM control protein annotation, biochemical, small-molecule microarray, 635 nm fluorescence (AID 1128); settings: anti-His Alexa647 antibody binding, higher = more signal;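 further: score merges feature fluorescence with signal-to-noise for each printed compound spot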
[10] = system: Human papillomavirus type 1a E7 protein (residues 1-88); assay: HPV1a E7 small-molecule binders, primary screen, biochemical, small-molecule microarray, residues 1-88, 635 nm (AID 1129); settings: small-molecule microarray binding, fluorescence 635 nm; higher = more signal
[11] = target: Focal adhesion kinase 1 (Homo sapiens) (UniProt Q05397); assay: small-molecule microarray binders of FAK, primary screen, biochemical, 635/667 nm fluorescence, BSA, DTT (AID 1130); settings: PTK2 binding, 635 nm fluorescence, higher = more signal;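 further: composite of spot emission at 667 nm and signal to noise over triplicate slides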
Sequence of Focal adhesion kinase 1 (Homo sapiens) (Q05397 whole entry, looked up): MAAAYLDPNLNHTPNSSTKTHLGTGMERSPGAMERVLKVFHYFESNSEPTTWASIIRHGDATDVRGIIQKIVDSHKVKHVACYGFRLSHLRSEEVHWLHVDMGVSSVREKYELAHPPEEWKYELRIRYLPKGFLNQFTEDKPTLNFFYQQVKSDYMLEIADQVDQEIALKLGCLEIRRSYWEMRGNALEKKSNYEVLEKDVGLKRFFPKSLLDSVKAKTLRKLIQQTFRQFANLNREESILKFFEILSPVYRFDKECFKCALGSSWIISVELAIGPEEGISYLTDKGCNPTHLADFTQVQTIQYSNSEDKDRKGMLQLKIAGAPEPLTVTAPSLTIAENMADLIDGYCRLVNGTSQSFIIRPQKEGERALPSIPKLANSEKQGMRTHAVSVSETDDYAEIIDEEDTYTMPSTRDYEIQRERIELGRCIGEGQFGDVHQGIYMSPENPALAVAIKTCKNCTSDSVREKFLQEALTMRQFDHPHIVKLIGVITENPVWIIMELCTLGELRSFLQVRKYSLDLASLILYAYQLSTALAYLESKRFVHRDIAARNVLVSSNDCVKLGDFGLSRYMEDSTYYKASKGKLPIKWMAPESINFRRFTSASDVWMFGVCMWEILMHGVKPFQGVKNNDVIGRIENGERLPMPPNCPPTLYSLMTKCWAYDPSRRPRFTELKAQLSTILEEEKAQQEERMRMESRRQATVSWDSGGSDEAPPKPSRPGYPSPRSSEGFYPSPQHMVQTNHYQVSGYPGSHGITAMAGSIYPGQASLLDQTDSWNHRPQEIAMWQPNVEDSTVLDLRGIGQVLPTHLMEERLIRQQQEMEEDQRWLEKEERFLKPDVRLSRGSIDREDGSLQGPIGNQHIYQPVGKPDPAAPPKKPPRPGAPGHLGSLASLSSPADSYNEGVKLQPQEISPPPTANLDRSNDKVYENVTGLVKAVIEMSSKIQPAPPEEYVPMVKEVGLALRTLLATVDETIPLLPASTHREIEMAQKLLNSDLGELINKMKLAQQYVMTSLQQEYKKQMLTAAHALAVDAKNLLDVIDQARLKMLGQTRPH

[12] = system: Fibrinogen (Alexa647-labelled); assay: fibrinogen binders on compound microarrays, profiling panel, artefact control for SMM control-protein annotation, biochemical, small-molecule microarray, 635/667 nm fluorescence (AID 1131); settings: fibrinogen-A647 binding fluorescence, higher = more signal;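 further: z-score merges 667 nm fluorescence with per-spot signal-to-noise over triplicate slides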
[13] = target: Follistatin (Homo sapiens) (UniProt P19883); assay: follistatin binders on small-molecule microarrays, primary screen, biochemical, small-molecule microarray, 635/667 nm fluorescence (AID 1132); settings: FST binding, 635 nm fluorescence, higher = more signal
Sequence of Follistatin (Homo sapiens) (P19883 whole entry, looked up): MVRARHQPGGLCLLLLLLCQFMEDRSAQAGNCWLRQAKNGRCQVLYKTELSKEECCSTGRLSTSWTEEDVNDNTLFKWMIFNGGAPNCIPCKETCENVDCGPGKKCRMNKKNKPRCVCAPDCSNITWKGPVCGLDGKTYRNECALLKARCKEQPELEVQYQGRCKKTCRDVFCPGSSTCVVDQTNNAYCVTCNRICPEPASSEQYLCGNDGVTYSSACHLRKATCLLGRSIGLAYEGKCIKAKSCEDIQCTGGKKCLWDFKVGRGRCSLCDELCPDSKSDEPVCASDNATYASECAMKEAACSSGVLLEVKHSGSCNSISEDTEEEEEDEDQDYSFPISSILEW

[14] = target: Fibroblast growth factor 2 (Homo sapiens) (UniProt P09038); assay: FGF2 binders on small-molecule microarrays, primary screen, biochemical, small-molecule microarray, 635/667 nm fluorescence (AID 1133); settings: small-molecule microarray binding, FGF2, fluorescence 635/667; higher = more signal
Sequence of Fibroblast growth factor 2 (Homo sapiens) (P09038 whole entry, looked up): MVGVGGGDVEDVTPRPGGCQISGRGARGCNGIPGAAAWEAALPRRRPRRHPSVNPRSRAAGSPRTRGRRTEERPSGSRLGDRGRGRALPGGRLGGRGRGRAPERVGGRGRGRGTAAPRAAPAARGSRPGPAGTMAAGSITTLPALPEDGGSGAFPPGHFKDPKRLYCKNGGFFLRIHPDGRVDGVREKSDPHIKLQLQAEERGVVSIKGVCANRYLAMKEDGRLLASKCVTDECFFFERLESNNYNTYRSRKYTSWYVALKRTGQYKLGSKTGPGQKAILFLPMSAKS

[15] = mitochondrial membrane potential change in A549 cells, profiling panel, cell-based, JC-1 fluorescence, basal, 24 h, 100 nL (AID 1138); settings: higher = more signal;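 further: A549 lung adenocarcinoma cells under basal conditions with no added stimulus; test concentration not given here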
Lefty1 = Lefty1 binders on small-molecule microarrays, primary screen, biochemical, small-molecule microarray, 635/667 nm fluorescence (AID 1139); settings: small-molecule microarray binding, fluorescence 635/667; higher = more signal
[16] = system: wheat germ agglutinin (Triticum aestivum), Alexa647-labelled; assay: wheat germ agglutinin binders on compound microarrays, profiling panel, artefact control for SMM control-protein annotation, biochemical, small-molecule microarray, 635/667 nm fluorescence (AID 1140); settings: WGA-A647 binding, 635 nm fluorescence, higher = more signal;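 further: score merges 667 nm feature emission with signal to noise over triplicate slides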
[17] = target: Luciferin 4-monooxygenase (Photinus pyralis) (UniProt P08659); assay: firefly luciferase enzyme inhibitors, primary screen, biochemical, luminescence, purified enzyme, 2006 set (AID 1141); settings: SteadyGlo luminescence, 30 min, higher = more signal, called active from +8 up or from −8 down;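 further: cell-free assay with purified firefly luciferase at 100 ng per well in PBS; test concentration not given here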
Sequence of Luciferin 4-monooxygenase (Photinus pyralis) (P08659 whole entry, looked up): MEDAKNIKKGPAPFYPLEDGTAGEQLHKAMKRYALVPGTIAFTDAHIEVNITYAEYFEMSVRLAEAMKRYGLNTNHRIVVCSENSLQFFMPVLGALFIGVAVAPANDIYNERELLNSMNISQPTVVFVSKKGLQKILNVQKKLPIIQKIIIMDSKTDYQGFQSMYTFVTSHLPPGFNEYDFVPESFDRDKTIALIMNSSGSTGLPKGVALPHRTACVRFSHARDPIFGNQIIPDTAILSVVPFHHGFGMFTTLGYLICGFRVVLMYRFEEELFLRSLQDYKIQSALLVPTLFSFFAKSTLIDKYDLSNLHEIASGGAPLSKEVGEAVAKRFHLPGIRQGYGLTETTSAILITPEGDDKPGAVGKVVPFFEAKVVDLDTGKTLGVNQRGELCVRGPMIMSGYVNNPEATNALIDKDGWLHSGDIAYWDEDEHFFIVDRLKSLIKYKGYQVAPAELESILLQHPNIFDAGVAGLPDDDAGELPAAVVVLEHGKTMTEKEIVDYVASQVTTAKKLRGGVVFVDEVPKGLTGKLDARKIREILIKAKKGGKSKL

SMILES | composite z-score (Albumin (Bos taurus)) | composite Z-score [1] | composite z-score [2] | composite z-score [3] | composite z-score [4] | composite z-score [5] | composite z-score [6] | composite z-score (Sam68 (KHDRBS1)) | composite z-score [7] | composite z-score [8] | composite z-score [9] | composite z-score [10] | composite z-score [11] | composite z-score [12] | composite z-score [13] | composite z-score [14] | z-score [15] | composite z-score (Lefty1) | composite z-score [16] | z-score [17]
COc1ccc(-c2cc3c(c(CCc4ccccc4)n2)[Si](C(C)C)(C(C)C)O[C@H]3c2ccccc2)cn1 | -0.425 | -0.161 (inactive) | -0.0221 | -0.162 | -0.299 | -0.405 | 0.0028 | -0.605 | -0.315 | 0.571 | -0.0334 | -0.547 | 0.16 | 0.285 | 0.432 | 0.0958 | 0.412 | 0.169 | 0.0926 | -0.315 (inactive)
COC(=O)[C@@]1(Cc2ccccc2)[C@H]2c3cc(C(=O)N(C)C)n(Cc4ccc(Cl)c(C(F)(F)F)c4)c3C[C@H]2CN1C(=O)c1ccccc1 | 0.811 | -0.215 (inactive) | 0.745 | 0.445 | 0.668 | 1.9 | 0.402 | 1.2 | -0.123 | 0.95 | 1.17 | 1.16 | -0.104 | 0.93 | 1.22 | 0.33 | 0.32 | 1.33 | 0.674 | 1.52 (inactive)
CCOC(=O)C[C@H]1[C@H](OC(=O)Cc2ccc3c(c2)OCO3)[C@@H](NC(=O)CC(C)C)c2cc(OCCCO)ccc2N1C(=O)c1ccc2ccccc2n1 | 0.808 | 0.0066 (inactive) | 0.121 | -0.162 | -0.107 | 0.26 | -0.0904 | 0.797 | 0.386 | 0.369 | 0.212 | 0.832 | 0.325 | 0.973 | 1.32 | 1.28 | -0.944 | 0.424 | 0.249 | 0.739 (inactive)
COCCOC(=O)N1C(=O)[C@@]2(c3cc(C#CCC(C(=O)OC)C(=O)OC)ccc31)[C@H](C(=O)N1CCc3cc(OC)c(OC)cc3C1)[C@H]1C(=O)O[C@H](c3ccccc3)[C@H](c3ccccc3)N1[C@@H]2c1ccccc1OCCO | 0.329 | -0.331 (inactive) | 0.182 | -0.106 | 0.401 | 0.977 | 0.75 | 1.3 | 0.854 | 1.14 | 0.258 | 1.2 | 0.673 | 0.698 | 1.42 | 1.6 | -1.28 | 1.61 | 0.281 | 0.888 (inactive)
O=C(c1ccccc1)N1Cc2ccccc2C[C@@]2(N=C(c3ccc(OCCCO)cc3)O[C@H]2c2ccccc2)C1=O | -0.106 | 1.71 (inactive) | 0.0193 | -0.0876 | 0.588 | 2.43 | 0.548 | 1.3 | 0.639 | 1.05 | 1.89 | 1.21 | 1.18 | 0.826 | 1.44 | 1.44 | -1.85 | 0.984 | -0.17 | -1.29 (inactive)
Cc1ccc(S[C@]2(C(=O)NCc3ccccc3)CC(=O)N(Cc3ccccc3Cl)[C@@H]2c2ccc(CO)cc2)cc1 | -0.447 | -0.608 (inactive) | -0.511 | -0.149 | 0.762 | 0.397 | 0.197 | 0.472 | -0.78 | 0.439 | 1.29 | -0.561 | -0.0881 | -0.919 | -0.181 | -0.756 | -0.387 | -0.423 | -0.3 | 0.718 (inactive)
COC(=O)[C@]1(Cc2ccccc2CN=[N+]=[N-])N=C(c2ccc(OCCCO)cc2)O[C@@H]1c1ccccc1N=[N+]=[N-] | -0.427 | -0.741 (inactive) | 0.0026 | 0.015 | 0.518 | 0.999 | 1.47 | 0.163 | 0.62 | 0.91 | 1.29 | 0.833 | 0.499 | -0.0222 | 1.15 | 0.802 | -0.453 | -0.251 | 0.425 | -3.31 (inactive)
COc1ccc([Si](C)(C)[C@@H]2[C@@H](CC(=O)N3CCC[C@H]3CO)O[C@]3(C(=O)N(Cc4cccc(N5C(=O)c6cccc7cccc5c67)c4)c4ccccc43)[C@H]2C)cc1 | 0.601 | 0.681 (inactive) | -0.0701 | -0.166 | 0.394 | 0.386 | 0.104 | 0.905 | 0.568 | 1.13 | 1.2 | 1.03 | 0.948 | 0.584 | 1.16 | 1.43 | -0.0137 | 0.839 | 1.21 | -0.0921 (inactive)
COc1ccc([Si](C)(C)[C@H]2[C@H](CC(=O)N3CCC[C@H]3CO)O[C@@]3(C(=O)N(C)c4c(Br)cc(C)cc43)[C@@H]2C)cc1 | 0.824 | 3.93 (inactive) | 0.189 | 0.503 | 0.81 | 2.52 | 0.548 | 1.3 | 1.38 | 1.19 | 1.15 | 1.22 | 1.44 | 0.74 | 1.59 | 1.86 | -0.0282 | 1.43 | 1.59 | 0.395 (inactive)
CCOC(=O)C[C@H]1[C@H](OC(=O)c2cc3ccccc3oc2=O)[C@@H](NC(=O)c2ccc(-c3ccccc3)cc2)c2cc(OCCCO)ccc2N1C(=O)Cc1ccc(OC)cc1 | 0.0146 | 0.243 (inactive) | 0.213 | -0.0578 | 0.383 | 1.07 | 0.774 | 0.864 | 0.346 | 0.833 | 0.396 | 1.19 | 0.414 | 0.522 | 0.679 | 1.41 | -0.424 | 0.907 | 0.266 | 0.853 (inactive)
CC(CO)N1C(=O)[C@@H]2[C@H]3C(=O)OCC=C[C@H]3OC23C=CCN(c2ccc4ccccc4c2)C(=O)[C@@H]13 (stereo not given in full) | 0.876 | 0.0987 (inactive) | -0.381 | -0.132 | 0.324 | -0.312 | -0.139 | -0.892 | -1.66 | -0.387 | -0.786 | -1.21 | 0.204 | -1.83 | -2.31 | -1.55 | 0.599 | -2.07 | -0.515 | -0.0768 (inactive)
